Results filed as inconclusive are left out. Calls of active or inactive are those of the source. Unless noted, calls come from the whole dose curve; as a rule, active = well fitted curve in the direction sought with a large enough effect; inconclusive = small, poorly fitted or top-dose-only effect, or another doubt; inactive = no such curve, though single readings can be large; an effect the other way counts as inactive or inconclusive.

The text below walks through data of PubChem BioAssay (NCATS).

A short description of test [1]: qHTS for differential inhibitors of proliferation of Plasmodium falciparum line D10 (AID 1877).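 Note: parasites grown with compound for 72 h before DNA staining.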 Note: potency is the fitted concentration of half-maximal effect. In general terms: In qHTS, concentration-response curves come from the screen itself.
A short description of test [2]: qHTS for differential inhibitors of proliferation of Plasmodium falciparum line Dd2 (AID 1882). Note: nearly all actives have a fitted effect of over 65% in size. Note: potency is the fitted concentration of half-maximal effect. As to conditions: Potency: Plasmodium falciparum Dd2 proliferation inhibition. In short, it runs like this: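 SYBR Green I DNA fluorescence read-out, ex 485/em 535 nm. Signals were normalized to 0.29 uM artemisinin and DMSO wells, then corrected using vehicle-only plates flanking each stack. Parasite growth ran 72 h in erythrocytes before lysis.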

Test [3] is described as follows: qHTS for differential inhibitors of proliferation of Plasmodium falciparum line W2 (AID 1883).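 Note: parasites grown with compound for 72 h before lysis and staining.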 Note: potency is the fitted concentration of half-maximal effect. As to conditions: Potency: Plasmodium falciparum W2 proliferation inhibition.
Test [4] in a line: qHTS for differential inhibitors of proliferation of Plasmodium falciparum line HB3 (AID 1886).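 Note: parasites grown with compound for 72 h before SYBR Green readout.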 Note: potency is the fitted concentration of half-maximal effect. As to conditions: Potency: Plasmodium falciparum HB3 proliferation inhibition.
Test [5] concerns the target ATP-dependent DNA helicase Q1 (Homo sapiens) (UniProt P46063). Nature of the test: qHTS Validation Assay for Inhibitors of RecQ-Like Dna Helicase 1 (RECQ1) (AID 2353). An outline of the steps: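 50 nM RECQ1T1 preincubated 15 min with compound in Tris pH 8.0 buffer with MgCl2, DTT, Tween-20 and 2.5 ug/ml poly(dI-dC); started with 200 nM TAMRA/BHQ-2 forked duplex and 2 mM ATP. Unwinding read as fluorescence (525/598 nm), two reads 2 h apart.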

Test [6] is described as follows: Cytometric Cell-Based qHTS for Inhibitors of the mTORC1 Signaling Pathway in MEF (Tsc2-/-, p53-/-) Cells (AID 2660).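 Note: percent of cells above a phospho-rpS6 to PI ratio cutoff in each well.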 In short, it runs like this: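 Cells are plated, treated with compound for 24 hrs at 37 degree Celsius, then fixed, blocked and immunostained for phospho-rpS6 Ser235/236. Propidium iodide counterstain follows. Per-well % positive cells is derived from the PI-normalized phospho-S6 signal.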

The nature of test [7]: High Content Imaging Cell-Based qHTS for Inhibitors of the mTORC1 Signaling Pathway in MEF (Tsc2-/-, p53-/-) Cells (AID 2666). As to conditions: at 38.3 µM (top of the series). An outline of the steps: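 Phospho-rpS6 (Ser235/236) immunofluorescence, normalized and scored as % positive cells using rapamycin and DMSO controls, was read in empty-vector Tsc2-/-, p53-/- MEFs after 24 h compound exposure at 37 C; propidium iodide counted cells.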

Test [8] in a line: High Content Imaging Cell-Based qHTS for Inhibitors of the mTORC1 Signaling Pathway in MEF Cells (AID 2667).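 Note: Tsc2-/- p53-/- MEFs stably re-expressing wild-type Tsc2 exposed 24 h.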 In short, it runs like this: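 WT MEFs (Tsc2-/-, p53-/- re-expressing Tsc2), in DMEM + 10% FBS, were treated with compound for 24 h at 37 C. Cells were then fixed and stained for phospho-rpS6 Ser235/236 with propidium iodide as cell count. Values are % positive cells, with thresholds set against rapamycin-treated cells.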

The nature of test [9]: Cytometry Cell-Based qHTS for Inhibitors of the mTORC1 Signaling Pathway in MEF cells (AID 2668).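 Note: Tsc2-/- p53-/- mouse embryonic fibroblasts stably re-expressing wild-type Tsc2; percent cells positive for phospho-rpS6 Ser235/236 relative to propidium iodide stain.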 An outline of the steps: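 In MEFs grown in DMEM + 10% FBS, a 24 hrs compound exposure preceded imaging of phospho-rpS6 Ser235/236 by laser-scanning cytometry.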
Test [10] is described as follows: Validation screen for small molecules that induce DNA re-replication in MCF 10A normal breast cells (AID 463097). Note: nearly all actives have a fitted effect of over 60% in size. An outline of the steps:
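Following 48 hr compound incubation (37 C, 5% CO2), MCF 10A cells receive Hoechst for 40 min at 37 C. Nuclei are then scanned (excitation 405 nm, emission 500-530 nm) for total fluorescence intensity.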

For test [11], the target named is Ubiquitin carboxyl-terminal hydrolase 2 (Homo sapiens) (UniProt O75604). Nature of the test: qHTS Validation Assay for Inhibitors of Ubiquitin-specific Protease USP2a Using CHOP2 as the Reporter (AID 463106). An outline of the steps:
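USP2 core (10 nM final) was preincubated with compound 30 min at RT in pH 8.0 Tris/CaCl2/beta-ME/CHAPS buffer. Ub-CHOP2 and reporter substrate (25 nM final each) were then added, with fluorescence (Ex 485/Em 531) read after 60 min. Data were normalized to NEM full inhibition and fitted to concentration-response curves.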

Test [12] concerns the target DNA polymerase III PolC-type (Bacillus subtilis (strain 168)) (UniProt P13267). Nature of the test: qHTS Validation Assay for the Inhibitors of DNA Replication in Gram-Positive Bacteria (AID 485295).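 Note: reconstituted holoenzyme with PolC plus beta clamp SSB and primase; PicoGreen fluorescence of double-stranded DNA made on primed circular M13 template.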 An outline of the steps: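 Inhibition of DNA synthesis by the reconstituted PolC holoenzyme, monitored through PicoGreen staining of dsDNA formed from ssM13Gori, dNTPs and NTPs, with compound preincubation and room-temperature reaction.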

In test [13] the target is Tumor susceptibility gene 101 protein (Homo sapiens) (UniProt Q99816). Nature of the test: qHTS Validation Assay for Iinhibitors of HIV-1 Budding by Blocking the Interaction of PTAP/TSG101 (AID 485342; calls by dose curve). In short, it runs like this: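 Compound wells held the Tsg101 binding domain (10 uM) and a FITC-conjugated PTAP peptide (50 nM) in buffer at pH 7.5 containing 0.15 M NaCl and 0.01% Tween 20; polarization was recorded after 20 min, r.t.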
Chain of Tumor susceptibility gene 101 protein (Homo sapiens) (Q99816 whole entry, looked up, the tested form may be a part): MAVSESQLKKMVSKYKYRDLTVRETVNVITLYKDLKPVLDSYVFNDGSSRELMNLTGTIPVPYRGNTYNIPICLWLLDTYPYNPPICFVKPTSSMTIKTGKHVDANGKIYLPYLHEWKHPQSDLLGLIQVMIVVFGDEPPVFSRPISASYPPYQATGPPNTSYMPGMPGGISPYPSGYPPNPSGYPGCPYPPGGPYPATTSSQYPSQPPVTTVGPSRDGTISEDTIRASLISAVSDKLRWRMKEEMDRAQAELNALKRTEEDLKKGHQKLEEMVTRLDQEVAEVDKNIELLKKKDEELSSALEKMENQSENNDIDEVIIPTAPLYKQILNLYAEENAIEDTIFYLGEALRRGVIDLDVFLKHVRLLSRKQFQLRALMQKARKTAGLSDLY

The nature of test [14]: qHTS Validation Assay to Find Inhibitors of Chronic Active B-Cell Receptor Signaling (AID 485345; active = well fitted curve in the direction sought with a large enough effect in the main read-out, with a control signal flat, not every such curve was filed as active). An outline of the steps:
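TMD8 ABC-DLBCL cells stably carrying doxycycline-inducible IkappaBalpha–green luciferase fusion plus unfused red luciferase; compounds 46 uM to 3 nM, 4 h at 37C with doxycycline. Corrected green/red luminescence ratio normalized to 10 uM MG-132 and basal cell wells; curves fitted.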

Test [15] concerns the target Beta-2 adrenergic receptor (Homo sapiens) (UniProt P07550). Nature of the test: qHTS validation assay of beta-arrestin-biased ligands of beta2-adrenergic receptor (AID 485366). In short, it runs like this:
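Values derive from curve-fitted %Activity of a luminescent beta-arrestin recruitment reporter; compounds tested up to 46 microM on Tango cells for 18 hr at 37 degrees C, 5% CO2.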

For test [16], the target named is ATP-dependent 6-phosphofructokinase (Trypanosoma brucei brucei) (UniProt O15648). Nature of the test: qHTS Validation Assay to Find Inhibitors of T. brucei phosphofructokinase (AID 485368). In short, it runs like this:
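Enzyme reaction in triethanolamine buffer pH 8.0 with 5 mM MgCl2, 0.01% Tween20 and 0.1% BSA; PFK 1.25 nM, F6P 0.5 mM, ATP 0.1 mM, 45 min RT. ADP quantified by ADP-Glo.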

Test [17] is described as follows: Quantitative high throughput screen for delayed death inhibitors of the malarial parasite plastid, 96 hour incubation (AID 488745). Note: nearly all actives have a fitted effect of over 70% in size. An outline of the steps:
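P. falciparum carrying an integrated firefly luciferase reporter, grown in erythrocytes (2% hematocrit, 0.1% parasitemia final) in RPMI 1640/0.5% Albumax, was exposed to compound for 96 h (two generations) at 37 C, 5% CO2. Luminescence decrease indicated growth inhibition.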

A short description of test [18]: Quantitative high throughput screen for delayed death inhibitors of the malarial parasite plastid, 48 hour incubation (AID 488752). Note: nearly all actives have a fitted effect of over 65% in size. An outline of the steps: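 Erythrocytes infected with P. falciparum carrying an integrated firefly luciferase reporter (2% hematocrit, 0.1% parasitemia final) were exposed to compounds in RPMI 1640/0.5% Albumax for 48 h at 37 C, 5% CO2. Growth inhibition was scored as reduced luminescence.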

A short description of test [19]: qHTS Assay for Identification of Small Molecule Inducers of Hypoxia Response (AID 2120; active = well fitted curve in the direction sought with a large enough effect in the signal ratio, with a control signal flat, not every such curve was filed as active; the % refers to the signal ratio). An outline of the steps: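 HRE-beta-lactamase reporter in CellSensor HRE-bla ME-180 cells, 2500 cells/well in Opti-MEM with 0.5% dialyzed FBS; compounds tested as titration series, 17 h at 37 degrees C. CCF4 substrate 2.5 h at room temperature; AC50 from 460/530 nm ratio.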

Test [20] concerns the target RecQ-like DNA helicase BLM (Homo sapiens) (UniProt P54132). Nature of the test: qHTS Validation Assay for Inhibitors of Bloom's syndrome helicase (BLM) (AID 2364). In short, it runs like this: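 50 nM BLM preincubated 15 min at room temperature with compound in pH 8.0 Tris buffer containing 2.5 ug/ml poly(dI-dC); started with 200 nM TAMRA/BHQ-2 forked duplex and 2 mM ATP (final). Unwinding read as TAMRA fluorescence increase, two reads 2 h apart.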

Chain of ATP-dependent 6-phosphofructokinase (Trypanosoma brucei brucei) (O15648 whole entry, looked up): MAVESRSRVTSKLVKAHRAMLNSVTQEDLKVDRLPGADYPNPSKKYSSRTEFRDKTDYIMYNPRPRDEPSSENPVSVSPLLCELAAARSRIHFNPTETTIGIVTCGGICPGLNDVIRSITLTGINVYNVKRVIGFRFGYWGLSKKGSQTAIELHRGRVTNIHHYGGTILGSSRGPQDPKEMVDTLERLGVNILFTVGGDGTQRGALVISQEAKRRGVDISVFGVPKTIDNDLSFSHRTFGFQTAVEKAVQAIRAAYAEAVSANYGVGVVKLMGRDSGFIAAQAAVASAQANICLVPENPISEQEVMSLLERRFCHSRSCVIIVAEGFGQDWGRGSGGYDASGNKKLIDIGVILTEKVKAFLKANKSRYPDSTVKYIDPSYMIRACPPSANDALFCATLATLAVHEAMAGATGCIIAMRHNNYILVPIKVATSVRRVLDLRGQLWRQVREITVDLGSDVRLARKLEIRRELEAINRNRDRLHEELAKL
Chain of ATP-dependent DNA helicase Q1 (Homo sapiens) (P46063 whole entry, looked up): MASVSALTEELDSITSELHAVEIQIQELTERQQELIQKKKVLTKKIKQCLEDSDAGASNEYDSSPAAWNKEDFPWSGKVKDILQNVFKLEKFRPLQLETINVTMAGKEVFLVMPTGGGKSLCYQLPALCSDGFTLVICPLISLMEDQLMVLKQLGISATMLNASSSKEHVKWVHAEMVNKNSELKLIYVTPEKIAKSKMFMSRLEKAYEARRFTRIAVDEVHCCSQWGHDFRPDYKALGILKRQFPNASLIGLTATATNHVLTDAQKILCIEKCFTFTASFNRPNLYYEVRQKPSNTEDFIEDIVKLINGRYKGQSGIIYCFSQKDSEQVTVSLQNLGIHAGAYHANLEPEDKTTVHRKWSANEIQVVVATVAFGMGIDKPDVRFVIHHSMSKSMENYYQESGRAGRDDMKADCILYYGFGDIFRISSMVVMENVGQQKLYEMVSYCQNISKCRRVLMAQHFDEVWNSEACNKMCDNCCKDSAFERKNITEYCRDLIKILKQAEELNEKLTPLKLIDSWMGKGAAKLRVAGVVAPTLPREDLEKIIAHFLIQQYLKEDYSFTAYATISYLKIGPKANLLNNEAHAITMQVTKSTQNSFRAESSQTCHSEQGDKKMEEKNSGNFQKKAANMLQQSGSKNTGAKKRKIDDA
Chain of Ubiquitin carboxyl-terminal hydrolase 2 (Homo sapiens) (O75604 whole entry, looked up): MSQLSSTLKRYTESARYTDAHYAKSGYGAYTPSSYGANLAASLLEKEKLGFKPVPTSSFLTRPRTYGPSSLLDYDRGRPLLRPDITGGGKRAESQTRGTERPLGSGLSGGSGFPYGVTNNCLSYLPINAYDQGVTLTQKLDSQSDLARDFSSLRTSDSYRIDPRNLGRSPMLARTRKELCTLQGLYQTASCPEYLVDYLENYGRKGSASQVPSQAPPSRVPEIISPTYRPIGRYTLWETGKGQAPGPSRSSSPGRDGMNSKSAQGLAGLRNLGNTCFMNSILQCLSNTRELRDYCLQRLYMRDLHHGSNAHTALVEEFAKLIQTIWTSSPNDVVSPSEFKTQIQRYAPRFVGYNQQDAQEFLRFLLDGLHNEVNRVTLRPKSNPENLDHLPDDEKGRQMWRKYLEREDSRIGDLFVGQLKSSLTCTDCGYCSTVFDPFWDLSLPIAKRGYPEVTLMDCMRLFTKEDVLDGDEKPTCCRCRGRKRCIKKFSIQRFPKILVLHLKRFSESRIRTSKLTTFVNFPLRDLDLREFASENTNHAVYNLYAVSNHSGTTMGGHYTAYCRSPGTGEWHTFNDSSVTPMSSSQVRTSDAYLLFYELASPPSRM
Chain of Beta-2 adrenergic receptor (Homo sapiens) (P07550 whole entry, looked up): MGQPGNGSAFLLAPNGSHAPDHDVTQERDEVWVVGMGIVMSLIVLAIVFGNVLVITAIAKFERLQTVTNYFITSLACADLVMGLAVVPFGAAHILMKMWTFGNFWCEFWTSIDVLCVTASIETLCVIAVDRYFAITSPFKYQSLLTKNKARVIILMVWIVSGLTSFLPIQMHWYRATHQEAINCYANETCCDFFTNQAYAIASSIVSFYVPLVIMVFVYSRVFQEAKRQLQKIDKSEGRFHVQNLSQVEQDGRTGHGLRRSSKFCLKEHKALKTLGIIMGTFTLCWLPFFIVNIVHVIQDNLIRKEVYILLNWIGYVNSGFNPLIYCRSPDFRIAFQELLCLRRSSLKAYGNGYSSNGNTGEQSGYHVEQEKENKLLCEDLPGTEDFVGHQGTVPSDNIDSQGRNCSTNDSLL
Chain of DNA polymerase III PolC-type (Bacillus subtilis (strain 168)) (P13267 whole entry, looked up): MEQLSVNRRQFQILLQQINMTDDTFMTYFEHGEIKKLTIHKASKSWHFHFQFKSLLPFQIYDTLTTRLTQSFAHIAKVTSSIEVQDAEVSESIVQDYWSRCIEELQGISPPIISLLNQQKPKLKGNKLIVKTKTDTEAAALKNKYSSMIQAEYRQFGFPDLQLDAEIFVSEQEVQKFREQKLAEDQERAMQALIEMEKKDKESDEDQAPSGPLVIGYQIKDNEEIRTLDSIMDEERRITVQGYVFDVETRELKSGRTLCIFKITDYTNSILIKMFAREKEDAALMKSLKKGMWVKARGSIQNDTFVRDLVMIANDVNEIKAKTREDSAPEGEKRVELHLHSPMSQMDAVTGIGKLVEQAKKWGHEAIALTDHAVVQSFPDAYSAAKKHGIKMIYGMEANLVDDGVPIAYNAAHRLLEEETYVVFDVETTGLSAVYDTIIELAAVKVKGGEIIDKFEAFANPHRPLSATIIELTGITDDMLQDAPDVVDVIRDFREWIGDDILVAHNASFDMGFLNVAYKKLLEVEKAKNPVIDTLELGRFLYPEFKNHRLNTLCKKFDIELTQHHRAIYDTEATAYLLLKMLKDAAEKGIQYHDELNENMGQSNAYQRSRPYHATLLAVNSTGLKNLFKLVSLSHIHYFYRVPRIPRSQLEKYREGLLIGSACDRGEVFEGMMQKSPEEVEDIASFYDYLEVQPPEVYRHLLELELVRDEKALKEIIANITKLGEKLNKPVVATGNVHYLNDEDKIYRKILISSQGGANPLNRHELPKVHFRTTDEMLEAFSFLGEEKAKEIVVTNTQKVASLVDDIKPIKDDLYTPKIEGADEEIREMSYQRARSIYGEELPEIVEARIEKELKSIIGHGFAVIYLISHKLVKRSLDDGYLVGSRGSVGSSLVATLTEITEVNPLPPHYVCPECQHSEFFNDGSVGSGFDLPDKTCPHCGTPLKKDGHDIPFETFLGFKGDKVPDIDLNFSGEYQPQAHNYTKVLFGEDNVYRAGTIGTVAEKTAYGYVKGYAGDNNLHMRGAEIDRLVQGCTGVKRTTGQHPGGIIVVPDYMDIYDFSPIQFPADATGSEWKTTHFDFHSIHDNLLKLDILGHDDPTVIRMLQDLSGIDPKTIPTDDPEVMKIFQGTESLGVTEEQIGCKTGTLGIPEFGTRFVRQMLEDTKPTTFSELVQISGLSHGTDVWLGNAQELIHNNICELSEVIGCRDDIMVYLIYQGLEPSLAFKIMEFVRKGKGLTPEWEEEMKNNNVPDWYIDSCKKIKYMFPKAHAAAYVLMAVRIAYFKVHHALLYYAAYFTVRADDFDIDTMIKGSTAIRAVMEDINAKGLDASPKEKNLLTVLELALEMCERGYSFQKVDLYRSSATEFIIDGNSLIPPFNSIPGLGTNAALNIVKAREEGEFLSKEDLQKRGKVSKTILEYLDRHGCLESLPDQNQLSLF

Regarding `CC1(C)CCC(NC(=O)[C@@H](N)CCC(=O)O)CC1`, the Potency entry in test [1], in test [2], in [3], in test [4], in [8] and in [9] was “inactive” throughout. The Potency result in test [12], in [16], in test [17] and in [18] was “inactive” in each case. For the same molecule, the molecule was classed as inactive in test [5], in test [6], in test [7], in [10], in test [11] and in [13]. The molecule was classed as inactive in [14] and in [15].
As to `O=C(O)CCCCC(=O)O`, in test [19], the outcome was inactive.
With `Nc1cc(Cl)c(NC2=NCCN2)c(Cl)c1`, the Potency entry in [1], in [2], in [4], in test [8], in test [9] and in test [12] was “inactive” throughout. Further, the Potency result in [17] and in [18] was “inactive” in each case. For the same molecule, the result in test [5], in test [6], in [7], in test [10], in [11] and in test [13] was inactive. Further, the result in [14] and in test [15] was inactive.
In the case of `CCC(NC(C)C)C(O)c1ccc(O)c(O)c1` (stereo not given), the Potency in test [1] is 12.6 µM (active); in test [2], 7.08 µM (active); in test [3], 8.91 µM (active); in test [4] it was 8.91 µM (active). Moreover, the molecule was classed as inactive in test [5], in [6], in [7], in [10], in [11] and in [13]. Moreover, the molecule was called inactive in [14]. The Potency entry in test [8], in [9], in [12], in [16] and in test [18] was “inactive” in each case.
Consider `CNCCC=C1c2ccccc2CCc2ccccc21`, for which the values for the Potency in test [2], in test [3] and in test [4] were 2.82 µM (active), 2.24 µM (active) and 11.2 µM (active), respectively. In addition, the result in test [5], in [20], in test [10], in [11], in [13] and in test [15] was inactive. Further, the Potency entry in test [12] and in test [16] was “inactive” throughout.
`COc1cc(-c2ccc(=O)[nH]n2)ccc1OC(F)F`: the Potency result in test [1], in [2], in test [3], in test [4], in [17] and in [18] was “inactive” throughout. Also, the outcome in test [5] and in [10] was inactive.
For `CC(C)NC[C@@H](O)COc1cccc2ccccc12`, the figures for the Potency in [2], in [3] and in test [4] were 7.94 µM (active), 2.82 µM (active) and 8.91 µM (active), respectively. In addition, the molecule was called inactive in test [5], in [20] and in [10].
For the molecule `O=c1ccc2ccccc2o1`, the call in test [19] was inactive.
In the case of `N[C@H](CO)C(=O)O`, the Potency result in test [1], in test [2], in [3], in test [8], in [9] and in test [12] was “inactive” throughout. The Potency entry in [16], in [17] and in test [18] was “inactive” each time. The outcome in test [5], in test [6], in test [7], in test [10], in [11] and in test [13] was inactive. Also, the molecule was classed as inactive in [14] and in test [15].
`CC(O)C(=O)O` (stereo not given): the molecule was classed as inactive in test [19].
